{
  "source": "PubChem BioAssay (NCATS)",
  "note": "Results filed as inconclusive are left out. Unmarked numbers belong to inactive results. Calls of active or inactive are those of the source. The call rests on the fitted dose curve; in most records, active means well fitted activation curve with a large enough effect; inconclusive means small, poorly fitted or top-dose-only effect; inactive means flat fitted curve, though single readings scatter. Potency means the concentration at half of the fitted maximal effect.",
  "data": [
    {"experiment": "Validation screen for small molecules that induce DNA re-replication in SW480 colon adenocarcinoma cells (AID 504364); on activity (re-replication induction): 0% is about no effect", "details": "DNA re-replication phenotype (high-content imaging); series mostly up to 46.1 µM; activity (re-replication induction): at the top concentration", "description": "H Molecular Libraries Probe Production Network [MLPCN]\nNIH Chemical Genomics Center [NCGC]\nAssay Provider: Melvin DePamphilis, NICHD, NIH\nEukaryotic cells normally restrict genome duplication to once per cell division. When this process is aberrant, DNA re-replication occurs when cells reinitiate DNA replication before the first round of replication is complete. DNA re-replication induces the DNA damage response, arrests cell proliferation, and triggers apoptosis. The cell cycle components cyclin A, Cdt-1, Cdc6 and geminin are critical regulators of this process and their misregulation results in DNA re-replication in normal and cancer cells. To identify compounds that induce re-replication in normal cells, an image-based assay was used to measure DNA content of nuclei, as detected by the fluorescent DNA binding dye, Hoechst. Cell nuclei were imaged by a fluorescence scanning plate imager and compounds that induce DNA re-replication were identified by the increase of nuclei with elevated fluorescence intensity.#\nFor screening, 250 cells in 5 uL/well were dispensed into black clear 1536-well plates (Aurora) using a solenoid-based dispenser. Following transfer of 23 nL compound or DMSO vehicle by a pin tool, the plates were incubated 48 hr at 37 C and 5% CO2. After addition of 1 uL/well Hoescht stain, the plates were incubated 40 min at 37 C, 5% CO2 and total intensity of fluorescent objects (nuclei) were enumerated by an Acumen Explorer Ex3 (TTP LabTech) fluorescence scanning plate imager (405 nm excitation, 500-530 nm emission).\nKeywords: NIH Roadmap, MLPCN, MLI, MLSMR, qHTS, NCGC, DNA replication, cancer", "units": {"activity (re-replication induction)": "%"}, "values": [
      {"smiles": "CC(O)C(C)OC(=O)[C@@H]1C[C@@H]2c3cccc4c3c(cn4C(C)C)C[C@H]2N(C)C1", "note": "(some centres not stated)", "activity (re-replication induction)": 0.818},
      {"smiles": "N[C@H](CCCCCP(=O)(O)O)C(=O)O", "activity (re-replication induction)": 1.2},
      {"smiles": "N[C@@H](Cn1cc(I)c(=O)[nH]c1=O)C(=O)O", "activity (re-replication induction)": 4.99},
      {"smiles": "C[N+]1(C)CCc2cc3c(cc2C1C1OC(=O)c2c1ccc1c2OCO1)OCO3", "note": "(configuration not stated)", "activity (re-replication induction)": -5.91},
      {"smiles": "COc1ccc(CCN)cc1O", "activity (re-replication induction)": -0.29},
      {"smiles": "N#CC(C#N)=Cc1ccc([N+](=O)[O-])c(O)c1", "activity (re-replication induction)": -0.819},
      {"smiles": "C=CCN1CCC2(C)c3cc(O)ccc3CC1C2C", "note": "(configuration not stated)", "activity (re-replication induction)": -14.4},
      {"smiles": "COc1cc(CCN)ccc1O", "activity (re-replication induction)": 1.73},
      {"smiles": "CN1CCc2cc(O)cc3c2C1Cc1ccc(O)c(O)c1-3", "note": "(configuration not stated)", "activity (re-replication induction)": 9.49},
      {"smiles": "COc1ccc(-n2nc(C(F)(F)F)cc2-c2ccc(Cl)cc2)cc1", "activity (re-replication induction)": 5.15},
      {"smiles": "COC(=O)c1cc2c(cn1)[nH]c1ccccc12", "activity (re-replication induction)": -0.86},
      {"smiles": "O=[N+]([O-])c1ccc(O[C@@H]2O[C@H](CO)[C@@H](O)[C@H](O)[C@H]2F)c([N+](=O)[O-])c1", "activity (re-replication induction)": 1.2},
      {"smiles": "COc1ccc2[nH]cc(CCN(C)C)c2c1", "activity (re-replication induction)": 9.66},
      {"smiles": "CC(=O)OCC1=C(C(=O)[O-])N2C(=O)[C@@H](NC(=O)CCC[C@@H](N)C(=O)[O-])[C@H]2SC1.[Zn+2]", "activity (re-replication induction)": -6.87},
      {"smiles": "CN1CCN(c2ccc3ccccc3n2)CC1", "activity (re-replication induction)": -11.6},
      {"smiles": "CP(=O)(O)CCCN", "activity (re-replication induction)": 0.248},
      {"smiles": "COc1cc([C@@H]2c3cc4c(cc3[C@H](O)C3COC(=O)[C@@H]32)OCO4)cc(OC)c1OC", "note": "(some centres not stated)", "Potency": "32.6 nM (active)"}
    ]}
  ]
}
